Measured values: PubChem BioAssay AID504523 (Broad Institute, 2011)
Out of some 340,000 compounds screened, about 490 (0.14%) were called active. The sample holds actives, similar compounds and a random draw of the others, so the mix is not that of the screen. Values without a mark were called inactive. Cut-off read from the data, not from the text of the source: active = inhibition above about 12%; inconclusive = no clear call, values can overlap the other calls; inactive = below about 7.3%.

target: Kelch-like ECH-associated protein 1 (Homo sapiens) (UniProt Q14145); test: Keap1-Nrf2 protein-protein interaction inhibitors, primary screen, biochemical, fluorescence polarization, single point (AID 504523); conditions: Keap1 Kelch-Nrf2 peptide fluorescence polarization, 1536-well; at 9.4 µM; active compounds read high;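 note: human Keap1 Kelch domain with fluorescein labeled Nrf2 9mer peptide probe; 0% = neutral control wells and 100% = peptide positive control; higher means more block of Keap1 binding to Nrf2 peptide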
Sequence (Q14145 whole entry, looked up, the tested form may be a part): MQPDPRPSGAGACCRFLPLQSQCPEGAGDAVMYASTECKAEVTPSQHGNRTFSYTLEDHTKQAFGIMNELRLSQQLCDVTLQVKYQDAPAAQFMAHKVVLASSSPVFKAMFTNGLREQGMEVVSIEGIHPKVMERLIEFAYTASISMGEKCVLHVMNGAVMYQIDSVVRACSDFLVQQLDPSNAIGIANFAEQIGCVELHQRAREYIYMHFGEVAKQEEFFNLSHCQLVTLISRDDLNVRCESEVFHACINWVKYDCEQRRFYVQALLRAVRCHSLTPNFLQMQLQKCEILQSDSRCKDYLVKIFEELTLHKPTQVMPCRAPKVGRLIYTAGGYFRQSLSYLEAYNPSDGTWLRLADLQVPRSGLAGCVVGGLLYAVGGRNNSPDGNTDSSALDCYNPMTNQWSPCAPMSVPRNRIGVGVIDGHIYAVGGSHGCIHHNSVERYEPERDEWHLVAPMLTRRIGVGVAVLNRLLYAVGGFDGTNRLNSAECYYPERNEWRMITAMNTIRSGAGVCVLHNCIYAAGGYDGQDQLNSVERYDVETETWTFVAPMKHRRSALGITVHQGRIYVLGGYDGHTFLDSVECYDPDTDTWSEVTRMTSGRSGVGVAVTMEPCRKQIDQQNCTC

Compared with `Nc1ccccc1SC(C[N+](=O)[O-])c1ccccc1` (stereo unspecified), `O=C1CC(c2ccccc2)C(c2ccccc2)=NN1` (stereo unspecified) is lower in inhibition: -4.52% for the first, -8.87% for the second.

First: COc1ccc(OC)c2[nH]c(=O)c(CCNC(=O)C(=O)c3c[nH]c4ccccc34)cc12
Second: CC(C)(C)N(Cc1ccccc1)C(=O)COC(=O)CCc1c[nH]c2ccccc12
The inhibition of the first is higher: -5.41% for the first, -5.52% for the second.

First: CC(=O)c1cc(C#N)c(SCC(=O)Nc2nccs2)nc1C
Second: CCC1CCc2c(sc(NC(C)=O)c2C#N)C1 (stereo unspecified)
The inhibition of the first is lower: -4.52% for the first, -1.96% for the second.

Going from `Cc1ccnc(NC(=O)C2CCN(S(=O)(=O)c3c(C)c(C)cc(C)c3C)CC2)c1` to `Cc1ccc2nc(NC(=O)C3CSC4(C)CCC(=O)N34)sc2c1` (stereo unspecified), the inhibition rises from -1.09% to -0.772%.

Compared with `COCCCNC(=O)C1CCC(CNS(=O)(=O)c2ccc(OC)cc2)CC1` (stereo unspecified), `COc1ccc(S(=O)(=O)N2C[C@H]3CON(C)[C@H]3C[C@H]2c2cccc(Br)c2)cc1` is lower in inhibition: 0.471% for the first, -1.34% for the second.

First: O=C(OCC(=O)N(CCc1ccccc1)Cc1ccccc1)c1ccccc1[N+](=O)[O-]
Second: OCCC1CN(Cc2cccc(O)c2)CCN1CCc1ccccc1 (stereo unspecified)
The inhibition of the first is higher: 1% for the first, -6.53% for the second.

First: CC(C)C[C@H](NC(=O)C1CCC(CNC(=O)[C@@H]2CCCN2C(=O)OC(C)(C)C)CC1)C(=O)O (stereo partly specified)
Second: C=CCn1c(SCc2cccc(F)c2)nc2cc(C(=O)N3CCC(C(N)=O)CC3)ccc2c1=O
The inhibition of the first is higher: 0.427% for the first, -4.14% for the second.

Compared with `Cc1nc2ccccc2n1C(=O)N1CCOCC1`, `c1ccc2c(c1)OCCOCCOCCO2` is higher in inhibition: -5.92% for the first, 1.51% for the second.

Going from `COC(C[C@H](O)CC(=O)COCc1ccccc1)OC` to `Oc1cccc(CCc2ccccn2)c1`, the inhibition rises from -0.107% to 1.31%.

Going from `Cc1cc(C)n(-c2nnc(N3CCN(c4ccccc4)CC3)nn2)n1` to `Cn1nc(-c2ccccc2)c(CSc2cccc(Cl)c2)c1Cl`, the inhibition rises from -3.51% to 1.6%.

First: COc1cc(/C=N/N=C(\N)c2nonc2N)cc(OC)c1OC
Second: CCN(CC)Cc1c(C(=O)N/N=C/c2cccc(OCc3ccc(F)cc3)c2)nnn1-c1nonc1N
The inhibition of the first is lower: 1.13% for the first, 2.94% for the second.

Going from `O=c1cnnc(Nc2ccccc2F)[nH]1` to `Cc1ccc(Nc2cc(C)nc3c(C)ccc([N+](=O)[O-])c23)cc1`, the inhibition rises from -0.638% to -0.384%.

`CC(=O)NS(=O)(=O)c1ccc2c(c1)Cc1cc(S(=O)(=O)NC(C)=O)ccc1-2` gave an inhibition of -4.15%.

With `CCN1CC=C2C(C#N)=C(N)C(C#N)(C#N)[C@H](c3ccoc3)[C@H]2C1` the inhibition was 26.5% (active).
